Drawing on PubChem BioAssay AID720553 (National Center for Advancing Translational Sciences (NCATS), 2013), this text covers activity change for 64 compounds.

In all, about 340,000 compounds went through this assay and about 3,300 (0.97%) were called active. The sample holds actives, similar compounds and a random draw of the others, so the mix is not that of the screen. Unmarked numbers belong to inactive results.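 The calls were made as follows: active = maximum activity change below -70%; inconclusive = maximum activity change from -70% to -50%; inactive = maximum activity change above -50%.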
% is scaled to controls: 0 for no effect and ±100 for the full control effect.

The test system of the test is Potassium voltage-gated channel subfamily H member 2, brain isoform KCNH2 3.1 (human). The experiment in a line: qHTS for Inhibitors of KCHN2 3.1: Mutant qHTS. The conditions noted are these: U2OS KCNH2 3.1, thallium flux FluxOr; hits give low values. An outline of the steps:
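Channel expression came from 3.1 mutant virus (1.77 x 10^8 /mL) applied to suspended U2OS cells for 4 h. Flux was tracked with FluxOr dye plus Red40 quencher, and kinetic rate constants normalized to controls.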
Regarding `CCOC(=O)C1CCN(C(=O)c2ccc3c(=O)n4nc(Nc5ccccc5CC)sc4nc3c2)CC1`, the activity change was -6.19%.
For `COC(=O)c1ccc(/C=N/NC(=O)C(=O)N2CCCCCC2)cc1`, the activity change was 2.79%.
As for `Cc1ccc(CN2CCC(n3nccc3NC(=O)CCCc3ccccc3)CC2)o1`, the activity change is 3.89%.
For `CC1(c2cccc(Br)c2)NC(=O)N(CC(=O)NCCC2=CCCCC2)C1=O` (centres undefined) the value was -2.93%; for `Cc1ccc(/C=C/C(=O)Nc2cc(S(=O)(=O)N3CCCCCC3)ccc2OCC(F)(F)F)o1`, -83.4% (active).
The same measure for `CC1=C(C(=O)N2CCOCC2)CC(CC(=O)NCc2cccc3ccccc23)C(=O)N1CCC1=CCCCC1` (centres undefined): 1.47%; for `Cc1ccc(C(=O)N/C(=C/C=C/c2ccccc2)C(=O)NCc2ccco2)cc1`: -38.2%; for `O=C(O)C1CCCN1c1nc(Cl)ccc1[N+](=O)[O-]` (centres undefined): -2.11%.
For `O=C1[C@H]2[C@@H](c3ccc(F)cc3)N3C(=O)N(c4ccc(C(F)(F)F)cc4)C(=O)[C@@]3(Cc3ccccc3)[C@H]2C(=O)N1C1CCCCC1` the value was -14.9%; for `COc1ccc(CC(=O)Nc2c(C(N)=O)oc3ccccc23)cc1`, -8.15%.
As for `CCOC(=O)C1CCN(C(=O)COc2cc(C)c(Br)c(C)c2)CC1`, the activity change is -6.53%.
In the case of `O=C(Nc1cccc2ccccc12)NC1CC1`, the activity change is -0.285%.
`C[C@@H]1CN([C@H](C)CO)C(=O)c2cc(Br)cnc2O[C@@H]1CN(C)Cc1cncnc1`: the activity change is 6.02%.
For `CC1(C)CN(Cc2cccnc2)C(=O)[C@H]1CC(=O)Nc1ccc(Br)cc1` the value was -12%; for `COc1ccc(C(=O)NC2CC2)cc1OC1CCN(C/C=C/c2ccccc2)CC1`, -96.9% (active).
For `COc1cc2[nH]c(=O)n(Cc3ccc(C(=O)NC4CCN(Cc5ccccc5)CC4)cc3)c(=O)c2cc1OC` the value was -8.47%.
As for `CN(C)C(CNC(=O)c1cccc(S(=O)(=O)N2CCc3ccccc3C2)c1)c1ccccc1` (centres undefined), the activity change was -1.69%.
For `COc1ccc(C[C@H]2CN3C(=NC[C@H]3C)N2CCNC(=O)CCC2CCCCC2)cc1` the value was -109% (active); for `O=C(CN1CCCCCC1)Nc1ccc(Cl)cc1F`, 7.99%.
For `COCC(=O)N(C)C[C@H]1Oc2cc(Br)ccc2S(=O)(=O)N([C@H](C)CO)C[C@H]1C` the value was -6.83%; for `C[C@H](CO)N1C[C@H](C)[C@H](CN(C)C(=O)c2ccncc2)OCc2ccccc2-c2c(n(C)c3ccccc23)C1=O`, -0.608%.
The same measure for `O=C(c1ccc(F)cc1)C1CCN(Cc2cn[nH]c2-c2ccccc2)CC1`: -104% (active); for `COc1ncnc2c1ncn2CCCNCCN1CCOCC1`: 7.59%.
For the compound `C#CCOCCOCCOCCNc1nc(N2CCN(C(=O)[C@H](Cc3ccc(O)cc3)n3cc(C(N)CC(C)C)nn3)CC2)nc(N2CCN(C(=O)[C@H](CCC(=O)O)n3cc(C(N)[C@H](C)CC)nn3)CC2)n1` (some centres undefined), the activity change is -84.4% (active).
Consider `COc1ccc(C(C)(C)C)cc1NC(=O)CN(C)C1=NS(=O)(=O)c2ccccc21`, for which the activity change was -5.7%.
The same measure for `COc1ccc([C@H]2N[C@]3(CCCN(Cc4ccco4)C3=O)[C@H]3C(=O)N(C)C(=O)[C@@H]23)cc1`: -5.99%.
`CN(C)C(CNC(=O)c1cc(Br)c(Br)s1)c1ccco1` (centres undefined): the activity change is -1.59%.
As for `CC1=C(C(=O)N2CCOCC2)CC(CC(=O)NCC2CCCCC2)C(=O)N1Cc1ccc(F)cc1` (centres undefined), the activity change was -12.1%.
`CN(C)CCNC(=O)/C(=C/c1cccc([N+](=O)[O-])c1)NC(=O)c1ccccc1`: the activity change is -83.8% (active).
The same measure for `Cc1noc(C)c1NC(=O)N(C)C[C@@H]1Oc2cc(Br)ccc2S(=O)(=O)N([C@@H](C)CO)C[C@H]1C`: -17.2%; for `COc1cc2nnn(-c3ccncc3)c2cc1OC`: -4.09%; for `CCn1c(SCC(=O)N2CCCC2=O)nc2ccccc21`: 9.56%.
As to `Cc1cc(C)c2nc(N(CCN(C)C)C(=O)/C=C/c3cccs3)sc2c1`, the activity change was -103% (active).
The same measure for `CNC(=O)C1CCN(S(=O)(=O)c2c(C)noc2/C=C/c2cccc(C)c2)CC1`: -0.856%.
In the case of `O=C(CN1CCSCC1)N/N=C/c1ccc(F)cc1`, the activity change was 1.88%.
For `O=C1c2ccccc2C(=O)c2c1cccc2N1CCN(CCO)CC1` the value was -26.5%; for `CCCCC(=O)Nc1ccc(C(=O)NCCCn2ccnc2)cc1`, 4.23%.
The same measure for `O=C(Nc1ccncc1)c1c(F)cccc1F`: -70.9% (active); for `O=NN(CCCl)C(=O)NCCc1cccc[n+]1[O-]`: -3.54%; for `C[C@@H]1CN([C@@H](C)CO)S(=O)(=O)c2ccc(-c3ccc(C(=O)N(C)C)cc3)cc2O[C@@H]1CN(C)Cc1ccccc1C(=O)O`: -0.261%.
For `Cc1cc(C)n(S(=O)(=O)c2cccc([N+](=O)[O-])c2)n1` the value was 8.67%; for `COc1ccc(-n2cc(CN(C)Cc3n[nH]c(=O)[nH]3)c(-c3cccc(F)c3)n2)cc1`, -14.7%; for `CCCCN(C)CCCNC(=O)c1cc(-c2cccs2)nc2ccccc12`, -71.7% (active).
Regarding `CCc1noc(C)c1C(=O)OCC(=O)c1ccc(NC(=O)CC(C)C)cc1`, the activity change was 7.88%.
The same measure for `O=C(CCCN1CCc2[nH]c3ccc(F)cc3c2C1)c1ccc(F)cc1`: -92% (active).
For the compound `CCOC(=O)C=Cc1ccc(C(=O)OCC)[nH]1`, the activity change is 6.88%.
On to `COc1cc(NC(=O)c2[nH]cnc2C(N)=O)cc(C(=O)Nc2cccc(C(F)(F)F)c2)c1`, for which the activity change is -24.6%.
For `CN(c1ccccc1)S(=O)(=O)c1ccc(C(=O)NCc2cccnc2)cc1`, the activity change is -7.84%.
In the case of `Cc1cccc(S(=O)(=O)N(C)C[C@H]2OCc3cnnn3CCCC(=O)N([C@@H](C)CO)C[C@H]2C)c1`, the activity change is 36.2%.
The same measure for `C[C@@H]1CN([C@H](C)CO)C(=O)CCCn2nncc2CO[C@@H]1CN(C)S(=O)(=O)c1cccc(C#N)c1`: -103% (active); for `CCCC[C@@H]1CN=C(N)N1CCc1cccc(F)c1`: 17.6%.
In the case of `CCOC(=O)C1CCN(Cc2c(C(=O)N3CCOCC3)nc3c(C)cccn23)CC1`, the activity change is -6.64%.
For `CCOc1ccc(Br)cc1S(=O)(=O)N1CCC(C(=O)O)CC1` the value was -119% (active).
For `CC1(C)Cc2c(C#N)c(SCc3nc4ccccc4[nH]3)nc(N3CCOCC3)c2CO1` the value was 1.1%; for `COc1ccc(NC(=O)CCCOc2ccc(C(C)=O)cc2)cc1S(=O)(=O)N1CCCCC1`, 6.94%; for `COc1ccc(-n2c(-c3ccc(Cl)cc3)n[nH]c2=S)c(OC)c1`, -3.64%.
The same measure for `CC1CN(C(=O)CCC(=O)NCc2cccnc2)c2ccccc2O1` (centres undefined): 27.3%.
For the compound `Cc1ccc(-n2c(SCC(=O)NCCC3=CCCCC3)nc3n[nH]c(C)c3c2=N)cc1Cl`, the activity change was -4.71%.
The same measure for `CCOc1cc(/C=N/NC(=O)c2c(C)nc3ccc(Cl)cn23)ccc1O`: 6.54%.
Regarding `O=C(O)C1=C(C(=O)O)C2CCC1C2`, the activity change was 1.57%.
`O=C1CC[C@@H](C(=O)N2CSC[C@@H]2C(=O)Nc2ccc(C(F)(F)F)cc2)N1`: the activity change is 0.48%.
In the case of `CC(C)=CCCC(C)CN1CCC(n2nccc2NC(=O)c2ccccc2)CC1` (centres undefined), the activity change is -34.5%.
For the compound `COc1ccc(CCNC(=O)COC(=O)Cc2ccccc2F)cc1`, the activity change is 8.82%.
As to `CC1(C)Cc2cccc(OCC(=O)N3CCN(c4ccc([N+](=O)[O-])cc4)CC3)c2O1`, the activity change is -91.8% (active).
